# Several values for one entry are separate records, joined by “and”; a condition that tells them apart may be missing. Identical values can stand only once. Records with an inconclusive call do not appear. A call without a number means that no potency is given here. Activity calls are given as the source filed them. Unless noted, calls follow the shape of the full dose curve.
# Key:
# [1] = qHTS for Inhibitors of the Functional Ribonucleoprotein Complex (vRNP) of Lassa (LASV) Arenavirus: LASV Primary Screen - GLuc reporter signal (AID 1347082; calls by dose curve; tested in HEK293 reporter line; also: nearly all actives have a fitted effect of over 60% in size)
# [2] = biological target: Nucleoprotein (Lymphocytic choriomeningitis virus (strain Armstrong)) (UniProt P09992); assay: qHTS for Inhibitors of the Functional Ribonucleoprotein Complex (vRNP) of Lymphocytic Choriomeningitis Arenaviruses (LCMV): LCMV Primary Screen - GLuc reporter signal (AID 1347086); also: nearly all actives have a fitted effect of over 70% in size
# [3] = qHTS for Inhibitors of the Functional Ribonucleoprotein Complex (vRNP) of Lymphocytic Choriomeningitis Arenaviruses (LCMV): Viability assay - alamar blue signal for LCMV Primary Screen (AID 1347085; calls by dose curve; tested in HEK293 reporter line; also: nearly all actives have a fitted effect of over 80% in size; also: potency is read from the fitted curve at half-maximal effect)
# [4] = Primary qHTS to identify inhibitors of SARS-CoV-2 cell entry (AID 1645846); settings: activity change, negative = inhibition: at 57.1 µM (top of the series) unless noted; also: nearly all actives have a fitted effect of over 45% in size; also: potency is read from the fitted curve at half-maximal effect
# Procedure, shortened: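 Luminescence readout (Bright-Glo luciferase) 48 h after pseudoparticle addition. HEK293-ACE2 cells, 1500/well; compound pre-incubation 1 h; Normalized to spike PP and bald PP.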
# [5] = Cytotoxicity counterscreen for inhibitors of SARS-CoV-2 cell entry (AID 1645845); also: nearly all actives have a fitted effect of over 50% in size
# Procedure, shortened: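 Expi293F/hACE2 cells seeded overnight; cpd pin-transferred in DMSO, 1 h preincubation, + media, 48 h 37 C 5% CO2; ATPLite 1step luminescence; normalized to cells and no cells.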
# [6] = biological target: Alpha-galactosidase (Coffea arabica) (UniProt Q42656); assay: Counterscreen for Glucocerebrosidase Inhibitors: qHTS Assay for Coffee Bean alpha-Galactosidase at pH 4.5 (AID 957; active = well fitted curve in the direction sought with a large enough effect; an effect the other way counts as inactive or inconclusive)
# Procedure, shortened: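 Coffee bean alpha-galactosidase 2 nM, substrate 4-MU-alpha-Gal 80 uM, pH 4.5 citrate/Tween-20, 20 min RT. Cpd titration 0.7 nM–77 uM. Stop pH 10, fluorescence 365/440 nm; Hill-equation AC50.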
# [7] = biological target: Alpha-galactosidase (Coffea arabica) (UniProt Q42656); assay: Counterscreen for Glucocerebrosidase Inhibitors: qHTS Assay for Coffee Bean alpha-Galactosidase at pH 5.9 (AID 998; active = well fitted curve in the direction sought with a large enough effect; an effect the other way counts as inactive or inconclusive)
# Procedure, shortened: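 Green coffee bean enzyme (2 nM final) was incubated with compounds (0.7 nM–77 uM) and 4-methylumbelliferyl alpha-D-galactopyranoside (80 uM) in citrate buffer pH 5.9, 20 min at room temperature. High-pH stop; fluorescence 365/440 nm; AC50 from Hill fits.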
# [8] = Validation screen for inhibitors of Lassa infection (AID 463096); also: potency is read from the fitted curve at half-maximal effect
# [9] = Inducers of the Endoplasmic Reticulum Stress Response (ERSR) in human glioma: Validation (AID 504836; active = well fitted curve in the direction sought with a large enough effect; an effect the other way counts as inactive or inconclusive)
# Procedure, shortened: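 Stably transfected U87-MG human glioma cells carrying a GRP78-based luminescent sensor were seeded at 1000 cells/well, pin-dosed with compounds and incubated 16 h. Luciferase reagent was then added, and end-point luminescence was read after 10 min at room temperature.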
# [10] = biological target: Bile acid receptor (Homo sapiens) (UniProt Q96RI1); assay: qHTS assay for small molecule agonists of farnesoid X receptor signaling (AID 588527); settings: HEK293T FXR-UAS-bla, beta-lactamase ratio, 16 h; activation: stronger effect = higher value
# Procedure, shortened: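 Agonist-mode beta-lactamase reporter in GeneBLAzer FXR-UAS-bla HEK293T cells, titration up to 92 uM, 16 h exposure at 37 C, CCF4 fluorescence. Response scaled to DMSO (0%) and 100 uM chenodeoxycholic acid (100%), then Hill-fitted for EC50 and efficacy.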
# [11] = biological target: Peroxisome proliferator-activated receptor delta (Homo sapiens) (UniProt Q03181); assay: qHTS assay for small molecule agonists of peroxisome proliferator-activated receptor delta signaling (AID 588534)
# Procedure, shortened: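 Fluorescence from CCF4 substrate cleavage by beta-lactamase reporter, read 2 hrs at RT, measured agonist activity. Compounds were tested with 18 hrs exposure at 37 C. Concentration-response data fitted to Hill equation.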
# [12] = Confirmatory qHTS for VERO E6 Cytotoxicity Assay: Counterscreen for SARS-CoV-2 CPE Assay (AID 1508605); also: potency is read from the fitted curve at half-maximal effect; nearly all actives have a fitted effect of over 60% in size
# [13] = qHTS Assay for Lipid Storage Modulators (AID 1519); settings: Drosophila S3 cells, BODIPY lipid droplet/cell ratio, laser cytometry, cells loaded with oleic acid
# Procedure, shortened: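 Cells seeded at 5,000 per well were treated with compounds over a concentration series and loaded with oleic acid (400 uM, as added). Lipid droplet fluorescence (488 nm excitation, 500-530 nm channel) was read by laser-scanning cytometry and normalized to 20 uM Triacsin C.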
# Alpha-galactosidase (Coffea arabica), sequence (Q42656 whole entry, looked up): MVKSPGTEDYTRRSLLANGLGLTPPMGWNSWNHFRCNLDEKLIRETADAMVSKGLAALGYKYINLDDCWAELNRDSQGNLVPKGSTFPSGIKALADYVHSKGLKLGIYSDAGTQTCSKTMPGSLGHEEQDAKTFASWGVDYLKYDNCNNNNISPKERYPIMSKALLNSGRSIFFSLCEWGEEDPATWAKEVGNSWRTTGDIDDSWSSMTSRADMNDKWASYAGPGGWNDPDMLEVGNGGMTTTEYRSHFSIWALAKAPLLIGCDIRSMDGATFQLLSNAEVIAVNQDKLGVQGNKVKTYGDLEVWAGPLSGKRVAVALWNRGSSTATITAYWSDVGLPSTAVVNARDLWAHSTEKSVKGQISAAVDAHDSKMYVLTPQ
# Nucleoprotein (Lymphocytic choriomeningitis virus (strain Armstrong)), sequence (P09992 whole entry, looked up): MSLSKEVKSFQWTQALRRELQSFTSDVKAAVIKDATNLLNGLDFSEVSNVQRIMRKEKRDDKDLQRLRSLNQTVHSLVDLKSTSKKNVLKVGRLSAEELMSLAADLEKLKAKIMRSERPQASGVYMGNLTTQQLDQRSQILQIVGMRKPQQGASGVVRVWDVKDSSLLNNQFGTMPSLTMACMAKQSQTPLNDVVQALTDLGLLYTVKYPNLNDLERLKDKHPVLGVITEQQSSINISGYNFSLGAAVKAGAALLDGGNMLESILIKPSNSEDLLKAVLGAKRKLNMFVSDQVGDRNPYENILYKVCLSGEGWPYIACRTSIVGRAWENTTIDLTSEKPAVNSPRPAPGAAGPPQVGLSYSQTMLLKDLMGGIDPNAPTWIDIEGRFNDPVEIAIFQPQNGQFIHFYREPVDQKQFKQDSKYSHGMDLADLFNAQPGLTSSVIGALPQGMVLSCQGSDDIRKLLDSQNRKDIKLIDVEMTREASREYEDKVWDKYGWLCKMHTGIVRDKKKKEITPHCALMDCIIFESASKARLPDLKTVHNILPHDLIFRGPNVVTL
# Peroxisome proliferator-activated receptor delta (Homo sapiens), sequence (Q03181 whole entry, looked up): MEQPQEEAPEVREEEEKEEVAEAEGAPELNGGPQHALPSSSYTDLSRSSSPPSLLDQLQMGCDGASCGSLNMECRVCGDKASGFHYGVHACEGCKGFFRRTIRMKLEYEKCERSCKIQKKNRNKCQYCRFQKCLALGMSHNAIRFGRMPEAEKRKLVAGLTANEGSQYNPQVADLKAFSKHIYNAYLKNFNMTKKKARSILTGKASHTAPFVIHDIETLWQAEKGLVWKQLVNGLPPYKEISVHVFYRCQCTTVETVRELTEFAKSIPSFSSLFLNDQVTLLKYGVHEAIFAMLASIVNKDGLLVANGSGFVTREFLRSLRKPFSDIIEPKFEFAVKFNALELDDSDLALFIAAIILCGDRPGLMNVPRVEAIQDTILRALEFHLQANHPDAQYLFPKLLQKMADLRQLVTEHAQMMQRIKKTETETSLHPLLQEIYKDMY
# Bile acid receptor (Homo sapiens), sequence (Q96RI1 whole entry, looked up): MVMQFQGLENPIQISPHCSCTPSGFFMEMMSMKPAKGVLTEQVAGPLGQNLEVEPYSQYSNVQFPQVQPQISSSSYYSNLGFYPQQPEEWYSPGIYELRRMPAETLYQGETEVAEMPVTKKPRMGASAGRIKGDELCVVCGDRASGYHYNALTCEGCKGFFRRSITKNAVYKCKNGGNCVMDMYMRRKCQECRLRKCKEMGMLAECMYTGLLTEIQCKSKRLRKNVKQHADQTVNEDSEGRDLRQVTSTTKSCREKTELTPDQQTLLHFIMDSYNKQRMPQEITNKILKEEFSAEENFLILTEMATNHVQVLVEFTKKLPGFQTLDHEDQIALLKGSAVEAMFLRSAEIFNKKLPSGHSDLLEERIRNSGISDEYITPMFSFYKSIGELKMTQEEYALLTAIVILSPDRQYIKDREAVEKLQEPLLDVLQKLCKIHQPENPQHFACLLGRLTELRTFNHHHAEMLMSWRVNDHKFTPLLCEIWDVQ
smiles,measurement,setting,value
CC[C@H](C)[C@@H]1NC(=O)CNC(=O)c2csc(n2)[C@H](C(C)(C)O)OC(=O)C(C)(C)[C@H](CCCC(C)(Cl)Cl)OC(=O)c2csc1n2,Potency,[1],inactive
same,Potency,[2],inactive
COc1cc2c(Nc3ccc(NC(=O)c4ccccc4)cc3)ncnc2cc1OCCCN1CCOCC1,Potency,[1],inactive
same,Potency,[3],inactive
same,Potency,[2],inactive
same,Potency,[4],7.94 µM (active)
C[C@H](NC(=O)c1sccc1OCc1ccc(Cl)cc1)c1ccccc1,Potency,[1],inactive
same,Potency,[3],inactive
same,Potency,[5],inactive
CCC[C@H]1NC(=O)[C@H](C)N(C)C(=O)C(C)(C)C(=O)C(C)NC(=O)[C@H](Cc2ccc(OC)cc2)N(C)C(=O)[C@H](C(C)C)N(C)C(=O)CNC(=O)[C@H](CC(C)C)N(C)C(=O)CNC(=O)[C@H]([C@@H](C)CC)OC(=O)[C@H]1C (some centres undefined),Potency,[1],inactive
same,Potency,[2],inactive
CCCC(=O)NCCc1c2n(c3ccc(OC)cc13)CCCc1ccccc1-2,outcome,[6],inactive
same,outcome,[7],inactive
same,Potency,[8],inactive
same,Potency,[1],inactive
same,Potency,[3],inactive
COc1cc(C=CC(=O)O)ccc1O,Potency,[1],inactive
same,Potency,[2],inactive
CC(C)NC[C@@H](O)c1ccc(O)c(O)c1,outcome,[9],inactive
same,Potency,[1],inactive
same,Potency,[3],inactive
same,Potency,[2],inactive
CCCCCC(O)c1cccc(OCc2ccc3ccccc3n2)c1 (centres undefined),Potency,[8],inactive
same,outcome,[9],inactive
same,Potency,[1],inactive
same,Potency,[3],inactive
same,Potency,[2],inactive
NC(N)=Nc1nc(CSCCC(N)=NS(N)(=O)=O)cs1,Potency,[1],inactive
same,Potency,[2],inactive
C=C1C(=CC=C2CCC[C@]3(C)[C@@H]([C@H](C)CCCC(C)(C)O)CC[C@@H]23)C[C@@H](O)C[C@@H]1O,Potency,[1],inactive
same,Potency,[2],inactive
O=C(Nc1ccccc1)c1cc([N+](=O)[O-])ccc1Cl,outcome,[6],inactive
same,outcome,[7],inactive
same,outcome,[9],inactive
same,activation,[10],-1.48% (inactive)
same,Potency,[11],inactive
same,Potency,[1],inactive
same,Potency,[3],inactive
Cc1ccc(S(=O)(=O)N[C@@H](Cc2ccccc2)C(=O)CCl)cc1,outcome,[6],inactive
same,outcome,[7],inactive
same,Potency,[8],7.08 µM (active)
same,outcome,[9],inactive
same,Potency,[1],inactive
same,Potency,[3],inactive
same,Potency,[2],inactive
CC(N)(Cc1ccc(O)c(O)c1)C(=O)O (centres undefined),Potency,[8],inactive
same,outcome,[9],inactive
same,Potency,[1],inactive
same,Potency,[3],inactive
same,Potency,[2],inactive
CC1=CC(O)C(O)C2(C)C1CC1OC(=O)C(O)C3C(C)C(O)C4(O)OCC13C42 (centres undefined),Potency,[1],inactive
same,Potency,[2],inactive
Nc1ncnc2c1c(-c1cccc(OCc3ccccc3)c1)cn2C1CC(CN2CCCC2)C1 (centres undefined),Potency,[1],inactive
same,Potency,[3],27.3 µM (active)
same,Potency,[12],12.6 µM (active)
same,Potency,[4],14.1 µM (active)
NC(=Nc1ccccc1)NC(=O)c1nc(Cl)c(N)nc1N,outcome,[6],inactive
same,outcome,[7],inactive
same,outcome,[9],inactive
same,Potency,[1],inactive
same,Potency,[3],inactive
same,Potency,[2],inactive
CCC(C)SSc1ncc[nH]1 (centres undefined),Potency,[1],inactive
same,Potency,[2],inactive
COc1ccc(CN2CCc3cc(OC)c(OC)cc3C2)cc1O,Potency,[1],inactive
same,Potency,[2],inactive
COc1c2ccoc2c(OCC=C(C)C)c2oc(=O)ccc12,Potency,[1],inactive
same,Potency,[2],inactive
Cc1cc(Nc2cc(CN3CCOCC3)c3nc(C)c(Cc4ccc(Cl)cc4F)n3n2)n[nH]1,Potency,[1],inactive
same,Potency,[2],inactive
COc1ccc(NC(=O)/C=C/c2ccc(Cl)cc2)cc1,Potency,[1],inactive
same,Potency,[2],inactive
COc1cc(OC)c2c(c1Cl)O[C@@]1(C2=O)[C@H](C)CC(=O)C[C@@H]1OC,Potency,[1],inactive
same,Potency,[2],inactive
O=C1OC(=O)C2C3CCC(O3)C12 (centres undefined),"activity change, negative = inhibition",[13]; at 57.5 µM (top of the series),0.66% (inactive) and -7.44% (inactive)
same,max response,[13]; measured here: cell count channel max response,-1.46% and -29.7%
same,max response,[13]; measured here: lipid channel max response,1.23% and -36.1%
same,Potency,[8],inactive
same,outcome,[9],inactive
same,Potency,[1],inactive
same,Potency,[3],12.6 µM (active)
Nc1ncnc2n[nH]c(Nc3ccc(F)cc3)c12,outcome,[9],inactive
same,Potency,[1],inactive
same,Potency,[2],inactive
COc1ccc(-c2cc(=O)c3c(O)c(OC)c(OC)cc3o2)cc1O,Potency,[1],inactive
same,Potency,[2],inactive
c1ccc(-c2oc3ncnc(NC[C@@H]4CCCO4)c3c2-c2ccccc2)cc1,Potency,[1],inactive
same,Potency,[2],inactive
same,"activity change, negative = inhibition",[4],-93.9%
CN1CCCN(C(=O)c2cccc(-c3ccc(C=C4C(=O)Nc5ccc(Cl)cc54)o3)c2)CC1,Potency,[1],inactive
same,Potency,[2],inactive
COc1ccc2nc3cc(Cl)ccc3c(Nc3cc(CN4CCCC4)c(O)c(CN4CCCC4)c3)c2n1,Potency,[1],inactive
same,Potency,[2],inactive
CNC(=O)[C@H](Cc1ccccc1)NC(=O)[C@H](CC(C)C)[C@H](CSc1cccs1)C(=O)NO,Potency,[1],inactive
same,Potency,[2],inactive
same,Potency,[5],inactive
same,"activity change, negative = inhibition",[4],-35.2%
O=C1NC(=O)C(c2ccccc2[N+](=O)[O-])=C1Nc1ccc(O)c(Cl)c1,outcome,[6],inactive
same,outcome,[7],inactive
same,Potency,[8],inactive
same,outcome,[9],inactive
same,Potency,[1],inactive
same,Potency,[2],inactive
same,Potency,[5],inactive

# From PubChem BioAssay (NCATS)
